Screening data as filed in PubChem BioAssay.
An excerpt weighted towards active compounds, which were near 5.6% of everything screened.
M18AAP inhibitor: PfM18AAP inhibitors, malaria aminopeptidase, primary screen, biochemical, QFRET, recombinant enzyme | M18 aspartyl aminopeptidase (Plasmodium falciparum 3D7) | H-Glu-NHMec fluorogenic cleavage | inhibition, % at 7.35 µM | hit rate 1.2% among 290,000 | AID 1822, 2009;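 active = inhibition above the campaign mean inhibition over all tested compounds plus 3 SD, cut at about 28% in these data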;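 also: 0% = plate median of test compound wells and 100% = 2 mM ZnCl2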
PfGluPho inh: PfG6PD enzyme inhibitors, primary screen, biochemical, fluorescence intensity, uHTS. glucose-6-phosphate dehydrogenase-6-phosphogluconolactonase (Plasmodium falciparum 3D7). PfGluPho enzyme, NADPH resazurin-diaphorase fluorescence. inhibition, % at 20 µM. hit rate 0.78% among 350,000. AID 504690, 2011;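 active = inhibition reaching at least a set limit at 20 µM in the primary screen, cut at about 59% in these data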;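 also: 0% = DMSO wells with substrate and 100% = DMSO wells lacking glucose-6-phosphate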
ALR inh: inhibitors of human ALR sulfhydryl oxidase, primary screen, biochemical, H2O2 detection, HRP-luminol luminescence, single point; hit rate 3.8% among 290,000; purified ALR, DTT oxidation; inhibition, % (test concentration not listed); AID 485317, 2010;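 active = mean replicate inhibition above about 79%, with every replicate also reaching it, limit read from the data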
Target sequence (P55789 whole entry, looked up): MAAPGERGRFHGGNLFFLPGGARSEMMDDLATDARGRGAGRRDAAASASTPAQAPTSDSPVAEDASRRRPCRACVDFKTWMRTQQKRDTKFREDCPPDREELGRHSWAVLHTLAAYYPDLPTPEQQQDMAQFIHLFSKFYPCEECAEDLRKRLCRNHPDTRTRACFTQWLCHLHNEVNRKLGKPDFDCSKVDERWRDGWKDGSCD
PHOSPHO1 inh: PubChem AID 1565 | hit rate 1.1% among 290,000 | recombinant PHOSPHO1, absorbance phosphatase assay | Phosphoethanolamine/phosphocholine phosphatase (Homo sapiens), Q8TCT1 | inhibition, % at 13.3 µM; in the data active = inhibition above about 60%
Target sequence (Q8TCT1 whole entry, looked up): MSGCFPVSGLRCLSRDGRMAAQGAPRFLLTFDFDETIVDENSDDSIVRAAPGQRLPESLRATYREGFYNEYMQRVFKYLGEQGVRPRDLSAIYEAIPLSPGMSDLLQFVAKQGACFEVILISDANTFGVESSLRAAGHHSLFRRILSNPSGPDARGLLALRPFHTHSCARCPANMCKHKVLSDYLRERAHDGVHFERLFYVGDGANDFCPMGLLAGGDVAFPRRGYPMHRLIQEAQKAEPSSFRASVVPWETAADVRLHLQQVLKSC
H9c2 protect: cardioprotection against H2O2-induced cell death, primary screen, uHTS, H9c2 cells, ATPLite luminescence. H9c2 cardiomyocytes, H2O2 injury protection, 2 h. protection from H2O2 cell death, % at 20 µM. hit rate 0.63% among 360,000;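 active = compounds giving at least 50% protection of heart cells from peroxide-induced death in the single-dose screen, raw or plate-pattern-corrected value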;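 also: 0% = DMSO wells with peroxide and 100% = DMSO wells without peroxide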
The depositor's hits bear a star; nt = not tested or not shown.

SMILES	M18AAP inhibitor	PfGluPho inh	ALR inh	PHOSPHO1 inh	H9c2 protect
COCCNC(=O)C1(C)CCCN(C(=O)c2ccccc2OC(F)(F)F)C1 (stereo unspecified)	nt	nt	nt	nt	0
N/C(=N\OC(=O)c1cccs1)c1ccccc1	0	-15	-8	-14	-12
COc1ccc(N2CCN(CCNC(=O)Nc3ccc([N+](=O)[O-])cc3OC)CC2)cc1	5	-4	89*	20	-5
O=C(CN1CC(c2ccccc2)CC1=O)N/N=C/c1cc(Br)ccc1O (stereo unspecified)	27	-15	nt	-8	57*
CCNC(=S)NNC(=O)c1nn(C)c(C)c1Cl	19	-10	11	32	10
CCOCCc1nnc(NC(=O)Cc2c(F)cccc2Cl)s1	1	-2	-4	26	0
CC12CCC3C(CCC4CC(O)CCC43C)C1CC(O)C2 (stereo unspecified)	nt	-19	nt	nt	50*
CCCCN(C(=O)CN1C(=O)C2CCCCC2C1=O)c1c(N)n(CCC)c(=O)[nH]c1=O (stereo unspecified)	nt	-18	-1	nt	-2
O=C(COc1ccc([N+](=O)[O-])cc1)Nc1ccncc1	1	-2	-2	18	-8
O=C(CCN1C(=O)c2ccccc2C1=O)c1ccccc1	nt	1	nt	nt	2
Cc1ccc(C(=O)NC(C)c2ccc(-n3ccnc3)cc2)cc1 (stereo unspecified)	3	-1	-3	20	-2
C#CCOCCOCCOCCNc1nc(N2CCN(C(=O)CCCCCCCCCCNC(=O)[C@H](CCCCN)n3cc(C)nn3)CC2)nc(N2CCN(C(=O)CCCCCCCCCCNC(=O)[C@H](CCCCN)n3cc(CCCC(=O)O)nn3)CC2)n1	nt	59*	-3	nt	-4
COc1cccc(NC(=O)CN(C)C(=O)Cc2n[nH]c(=O)c3ccccc23)c1	nt	-7	nt	nt	79*
CC1(C)c2ccccc2-c2nc3ccccc3cc2C1N1CCOCC1 (stereo unspecified)	nt	51	nt	nt	-5
Cc1ccccc1NC(=O)CCNS(=O)(=O)c1ccc2c(c1)CCC(=O)N2	-1	-6	-3	62*	2
CCOC(=O)c1c(NC(=O)COC(=O)c2ccc(O)cc2)sc(C(=O)N(C)C)c1C	6	10	-5	15	63*
CCOCCn1c(N2CCN(c3ccc(OC)cc3)CC2)nc2c1c(=O)n(C)c(=O)n2C	-6	-6	91*	55	3
C/C(=N\NC(=O)c1ccc([N+](=O)[O-])cc1Cl)c1ccccc1	6	-12	-8	41	-7
Cc1cc(NC(=O)CSc2nnc(-c3ccccc3)o2)no1	13	4	-1	32	-1
COc1cc(/C=C2\CCc3c2nc2ccccc2c3C(=O)O)cc(OC)c1OC	12	2	-5	27	-13
CCC[C@@H]1Cc2ccccc2N1C(C)=O	nt	9	-2	nt	6
Cc1ccccc1CCN(C(=O)c1csnn1)C(C(=O)NC1CCCC1)c1ccco1 (stereo unspecified)	1	3	-2	51	3
Cn1c(=O)c2cc(NC(=O)NCCc3cccs3)ccc2n1C/C=C/c1ccccc1	nt	nt	nt	nt	1
CC1CCC(NC(=O)CN2C(=O)NC3(CCCCC3C)C2=O)CC1 (stereo unspecified)	nt	-6	12	nt	9
Fc1cccc(Cl)c1CSc1nnc(CNc2ccccc2)o1	4	-3	21	22	-10
SMILES	M18AAP inhibitor	PfGluPho inh	ALR inh	PHOSPHO1 inh	H9c2 protect
COC(=O)c1cc(S(=O)(=O)NCC2CCN(Cc3cc(C)ccc3C)CC2)c[nH]1	-17	-4	0	34	5
COc1ccc(NC(=O)COC(=O)CCCc2c[nH]c3ccccc23)cc1	-4	13	85*	9	2
COc1ccc(OCc2nc3ccccc3[nH]2)cc1	3	-6	-1	3	-17
O=C1CC(c2ccco2)Sc2nc3ccccc3n21 (stereo unspecified)	0	3	55	106*	-1
CCOC(=O)c1c(C)[nH]c(O)c1C=Nc1ccc(Cl)cc1	10	11	6	15	52*
Cc1ccc(NC(=O)[C@@H]2CCCN2S(=O)(=O)c2ccc(Cl)cc2)cc1	nt	7	-10	nt	0
CCCNC(=O)c1ccc2c(=O)c(O)c(-c3ccc(F)cc3)[nH]c2c1	nt	-7	-42	4	57*
CC(NC(=O)c1cc2c(=O)n(C)c3ccccc3c2n1C)c1ccc2c(c1)OCCO2 (stereo unspecified)	-4	27	26	nt	72*
COC(=O)c1ccc2c(c1)SC1=C(CCCC1=O)N2	14	16	34	14	-10
CCc1nnc(NC(=O)CSc2nnc(C)c(=O)n2N)s1	-10	7	95*	10	6
CCCCn1c(SCC(=O)c2cc(OC)ccc2OC)nc2cc(S(N)(=O)=O)ccc21	3	22	-5	65*	2
C[C@H](CO)N1C[C@H](C)[C@@H](CN(C)S(C)(=O)=O)Oc2c(NC(=O)c3ccncc3)cccc2C1=O	nt	6	-1	nt	10
CCc1nc2c(OCc3cc(Cl)cc(Cl)c3)cccn2c1N(C)C(=O)c1ccc(C)cc1	nt	nt	nt	nt	-3
CCCc1nc(SCC(=O)c2ccc(F)cc2)c2ccccc2n1	7	39	99*	-8	13
CCCCCOc1ccc(CSC(=N)N)cc1[N+](=O)[O-]	-10	-6	99*	11	-19
Cc1nc(-c2ccc(F)cc2)c(CC(=O)NCC(=O)Nc2ccc(F)c(F)c2)s1	nt	20	nt	nt	-2
CCN1CCN(CCCNC(=O)c2ccc3c(c2)N(Cc2ccc(C)cc2)CCS3)CC1	2	4	99*	2	-2
Oc1[nH]c2ccc(Br)cc2c1N=NC(=S)N1CCOCC1	8	16	99*	92*	40
Cc1oc(-c2ccccc2Cl)nc1CS(=O)CC(=O)NCc1ccccc1Cl (stereo unspecified)	5	-8	99*	42	-3
CCCCN(C)CCCNC(=O)CS(=O)Cc1nc(-c2ccc(OC)c(OC)c2)oc1C (stereo unspecified)	-12	-10	100*	42	-1
O=C(N/N=C/c1ccc(O)cc1)c1cc[n+](Cc2ccccc2)cc1	2	2	99*	-11	4
CCc1nnc(N/N=C/c2c(F)cccc2Cl)n1N	14	28	-1	8	-5
CC1(C)NC(=O)N(CC(=O)Nc2ccc(-n3cnnn3)cc2)C1=O	nt	-4	-3	nt	0
CCOC(=O)CSc1n[nH]c(=S)s1	14	20	nt	60*	5
O=C(CSc1nc2[nH]ncc2c(=O)n1-c1ccccc1)c1ccc2c(c1)OCCO2	0	-5	nt	44	46*
Cc1ccc(S(=O)(=O)Nc2ccc(N=Nc3ccc(O)cc3)cc2)cc1	-4	-13	90*	-9	-2
S=C(NN=C(C1CC1)C1CC1)Nc1ccccc1	23	6	97*	-23	-6
Cc1ccc(C(C[N+](=O)[O-])c2c(-c3ccccc3O)[nH][nH]c2=O)cc1 (stereo unspecified)	14	-12	86*	-13	10
CCCN1C=CC(=CC=C(C#N)C#N)C=C1	3	-11	99*	25	2
